# Compound activity as filed in PubChem.
# Only some compounds are listed: those with a hit (about 3.9% of all), similar ones and a draw of the others.
# Anthrax LF prot: anthrax lethal factor protease inhibition | 0.12% of 360,000 active | inhibition, % at 10 µM | AID 588501 | multiplex microsphere protease cleavage assay, LF | P15917; further: plate controls were buffer without enzyme for full effect and enzyme alone for no effect
# Target sequence (P15917 whole entry, looked up): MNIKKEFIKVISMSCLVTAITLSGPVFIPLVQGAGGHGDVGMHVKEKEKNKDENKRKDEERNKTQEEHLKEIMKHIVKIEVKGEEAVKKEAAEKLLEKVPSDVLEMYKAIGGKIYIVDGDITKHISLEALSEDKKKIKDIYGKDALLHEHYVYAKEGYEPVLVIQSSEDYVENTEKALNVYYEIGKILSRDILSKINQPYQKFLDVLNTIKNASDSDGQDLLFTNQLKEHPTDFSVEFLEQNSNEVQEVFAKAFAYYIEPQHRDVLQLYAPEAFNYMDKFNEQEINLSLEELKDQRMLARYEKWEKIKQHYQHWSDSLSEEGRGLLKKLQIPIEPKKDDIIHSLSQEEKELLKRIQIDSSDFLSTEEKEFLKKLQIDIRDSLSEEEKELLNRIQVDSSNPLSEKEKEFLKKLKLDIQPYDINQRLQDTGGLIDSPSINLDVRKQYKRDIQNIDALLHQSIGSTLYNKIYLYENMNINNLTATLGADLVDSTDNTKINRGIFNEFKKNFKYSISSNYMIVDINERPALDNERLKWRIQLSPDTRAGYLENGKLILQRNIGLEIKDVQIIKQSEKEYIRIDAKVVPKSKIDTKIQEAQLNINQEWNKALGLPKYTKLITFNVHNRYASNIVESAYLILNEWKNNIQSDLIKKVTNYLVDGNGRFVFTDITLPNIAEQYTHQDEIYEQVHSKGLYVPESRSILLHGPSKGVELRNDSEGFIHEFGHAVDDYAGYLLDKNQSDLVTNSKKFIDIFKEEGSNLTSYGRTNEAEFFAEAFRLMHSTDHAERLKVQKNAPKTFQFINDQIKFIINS
# Vc quorum ag: inducers of Vibrio cholerae quorum light production without autoinducers; V. cholerae BH1578 lux reporter, luminescence, 6 h; activation, % at 18.7 µM; 0.16% of 350,000 active; AID 588436; in the data active means activation mostly above about 9.7%, no sharp cut-off; inconclusive means no clear call, values can overlap the other calls; inactive means mostly below about 3.7%
# BoNT-F LC inh: blocks Botulinum neurotoxin F light chain protease. Multiplex microsphere protease cleavage assay, flow cytometry. inhibition, % at 10 µM. 0.22% of 360,000 active; in the data active means inhibition above about 35%, passing the limit was not always enough; inconclusive means no clear call, values can overlap the other calls; further: plate controls were buffer without enzyme for full effect and enzyme alone for no effect
# MazEF act: activators of E. coli MazEF toxin-antitoxin RNase; FAM/BHQ RNA-DNA oligo cleavage fluorescence, 5 h; P0AE70; 0.32% of 350,000 active; activation, % at 20 µM; in the data active means activation above about 50%
# BoNT-A LC inh2: blocks Botulinum neurotoxin A light chain protease | inhibition, % at 10 µM | 0.17% of 360,000 active | AID 588499 | multiplex microsphere protease substrate cleavage, flow cytometry; further: plate controls were buffer without enzyme for full effect and enzyme alone for no effect
# Bead autofluor: compound fluorescence in toxin protease inhibitor counterscreen; compound autofluorescence counterscreen, microsphere flow cytometry; hits give high values; fluorescence intensity (no concentration beside the values); 3.1% of 360,000 active; AID 624483; in the data active means fluorescence intensity above about 16000; inconclusive means no clear call, values can overlap the other calls
# Active calls of the source: *; i = inactive; ? = inconclusive; · = not tested or not shown; + = active, no number. Unless noted, no stated cut-off is given here; in the data, active means inhibition above about 30%; inconclusive means no clear call, values can overlap the other calls; inactive means below that.
SMILES,Anthrax LF prot,Vc quorum ag,BoNT-F LC inh,MazEF act,BoNT-A LC inh2,Bead autofluor
Cn1c(/N=C(\N)c2ccccc2)nc2ccccc21,-10,i,-11,10,-1,2925
c1ccc2c(Cn3nnc4ccccc43)cccc2c1,-1,-15,-12,4,-1,8209
Cc1nc(Sc2ccccc2)c(C#N)c(C)c1[N+](=O)[O-],30*,-2,?,2,0,3839
CCN(CC)CC(C)OC(=O)c1cc(OC)c(OC)c(OC)c1 (centres undefined),-1,2,4,10,?,19405*
Cc1ccc(OCCNc2ccc(S(=O)(=O)N3CCCC3)cn2)cc1,?,1,-7,3,-4,7214
O=S1(=O)N[C@@H](Cc2ccccc2)COc2ccc(Cl)cc21,4,0,1,9,0,3783
COc1ccc(N2CCN(Cc3nc4c(c(=O)n(C)c(=O)n4C)n3CC(C)=O)CC2)cc1,-2,0,-2,7,-2,20509*
C#CCOc1ccc(CNC[C@H]2O[C@@H](n3cnc4c(N)ncnc43)[C@H](O)[C@@H]2O)cc1,-2,3,2,10,0,3694
C=CCn1c(=NC(=O)c2cc(-c3cccs3)nc3ccccc23)sc2cc(S(N)(=O)=O)ccc21,8,-2,5,5,18,2634
O=C(Cn1c(=O)[nH]c2ccsc2c1=O)NC1CCCCCC1,-4,i,-1,9,?,23444*
COc1ccccc1NC(=O)CN1CCC(c2nc3ccc(C)cc3[nH]2)CC1,-2,0,-4,4,-1,5651
CC(C(=O)N1CCN(c2ccc(Cl)cc2)CC1)c1ncc(C(F)(F)F)cc1Cl (centres undefined),-3,0,-1,0,-1,16547*
O=C1c2ccccc2C(=O)N1CCCc1nc(-c2ccccn2)no1,-3,0,-7,1,0,4378
Cc1ccsc1C1C2=C(CCCC2=O)Nc2ncnn21 (centres undefined),2,i,-3,0,0,22735*
Cc1cnc(=O)[nH]c1SCc1ccccc1F,0,0,-1,2,-2,6573
c1ccc2[nH]c3cc4ncnc4cc3nc2c1,2,i,2,-677,4,2613
CCn1c(SCC(=O)N2CCCCC2)nnc1-c1ccc(S(=O)(=O)N2CCN(C)CC2)cc1,0,1,3,11,1,16315*
OCCCn1c(-c2ccccc2)nc(=S)c2c1CCCC2,1,i,2,3,?,21784*
Cc1cc(NC(=O)CSc2nnc(Cc3ccccc3)n2C)no1,0,1,-5,0,0,3862
CC1(C)CC(=O)C2=C(C1)N(CC1CCCO1)C(=O)C2(NC(=O)c1cccnc1)C(F)(F)F (centres undefined),0,i,-6,5,-3,17055*
O=C(CSc1nnc(-c2cnccn2)n1Cc1ccco1)c1ccccc1,-4,i,-6,9,-2,17135*
Cn1c(SCc2nc(-c3ccc(Cl)cc3)no2)nnc1-c1ccccc1,-3,0,-5,-19,-1,20554*
CCOC(=O)C1CCCN(S(=O)(=O)c2ccccc2)C1 (centres undefined),-1,i,6,-4,2,22239*
Cn1c(C(=O)N2CCN(c3nc4ccccc4s3)CC2)cc2sccc21,-4,-2,-3,-3,0,19151*
O=C(CSc1nnc2scc(-c3ccccc3)n12)Nc1nsc(-c2ccc(Cl)cc2)n1,0,-1,-5,-2,0,2910
SMILES,Anthrax LF prot,Vc quorum ag,BoNT-F LC inh,MazEF act,BoNT-A LC inh2,Bead autofluor
Cc1cc(Br)ccc1OCCCCNCCO,-1,14,-9,2,-7,21727*
CCc1ccc(N2CN(CCc3ccccc3)CNC2=S)cc1,?,0,-16,2,0,3708
CCOc1ccccc1/C=c1\sc2ncnn2c1=O,-4,-1,0,-4,?,21270*
COc1cc(C(=O)NCCCCCCNC(=O)c2cc(OC)c(OC)c(OC)c2)cc(OC)c1OC,-4,0,?,-1,-2,3610
Cc1ccc(C(=O)O/N=C2\CCSc3ccc(C)cc32)cc1,-5,-2,0,-1,?,19396*
O=C(c1cc2cc(Cl)ccc2oc1=O)N1CCCCCCC1,5,i,-21,9,-3,3645
Cc1cc(C)n(-c2ccc(C(=O)OCC(=O)N3CCN(c4ccccc4)CC3)cc2)n1,1,1,-4,2,-1,5688
C[C@H](CO)N1C[C@H](C)[C@@H](CN(C)S(=O)(=O)c2ccccc2)Oc2c(NC(=O)c3ccncc3)cccc2C1=O,-3,0,1,-2,0,3803
COc1ccc(C(=O)Nc2ccc(N3CCOCC3)cc2)cc1S(=O)(=O)N1CCOCC1,8,-6,3,4,3,?
COC(=O)c1sccc1NC(=O)c1csc(C)c1,-2,1,1,-2,0,16143*
Cc1oc(-c2cccc(Cl)c2)nc1CN1CCC(C(=O)NCc2ccco2)CC1,-3,0,-15,5,-3,10821
C=CCn1c(SCC(=O)N2CCCC2)nc2scc(-c3cccs3)c2c1=O,-1,i,-5,3,-5,21895*
Cc1ccc(S(=O)(=O)Nc2nc3c(s2)C(=O)CC(C)(C)C3)cc1,0,0,-2,-12,0,2060
COc1ccc(Cl)cc1NC(=O)NCc1ccc2c(c1)OCO2,5,i,0,-2,-2,5748
COc1cc2[nH]cc(C(=O)NCc3ccccc3)c(=O)c2cc1OC,1,0,-24,-3,0,3753
Cc1ccc(NC(=O)COC(=O)Cc2ccsc2)c(C)c1,3,0,1,8,-2,3433
CCOc1ccc(C2C(C#N)=C(N)Oc3c2c(=O)oc2ccccc32)cc1 (centres undefined),-2,0,-6,-2,?,24671*
CCOC(=O)C1C(=O)NC(c2ccccc2)=NC1c1ccc(C(C)C)cc1 (centres undefined),1,i,?,-6,0,4678
CCOc1cc2[nH]c(=S)n(C(C)C)c(=O)c2cc1OCC,-5,-3,-3,4,0,21566*
Cc1ccc(C(=O)NCC(=O)OCn2nnc3ccccc3c2=O)cc1,·,i,·,7,·,·
O=C(c1cccc(F)c1)N1CCN(c2cc(N3CCCCC3)c(F)cc2[N+](=O)[O-])CC1,1,-1,1,2,3,20200*
Cc1nnc(SCC(=O)Nc2ccc3c(c2)OCCO3)s1,-1,0,-5,-3,-5,21759*
